Test results as given in PubChem BioAssay (Tox21).
Results filed as inconclusive are left out. Active and inactive are the calls of the source. The call rests on the fitted dose curve; in most records, active means well fitted inhibition curve with a large enough effect in the repeat runs; inconclusive means weak or mixed curves; inactive means flat fitted curve, though single readings scatter. Positions of bridges follow the written chain, without caps; N, C: chain ends. Non-standard residues stand in square brackets, D forms with d. Residues, ends and D or L forms follow the SMILES beside them. hArg = N=C(N)NCCCC[C@H](N)C(=O)O; Mpa = O=C(O)CCS

Test: qHTS assay to identify small molecule HDAC inhibitors (AID 1259364); further: nearly all actives have a fitted effect of over 45% in size; on activity change, negative = inhibition: top concentration of the series differs between compounds
Conditions: HCT-116 HDAC-Glo I/II luminescence, 2 h; series mostly up to 92.4 µM; activity change, negative = inhibition: at the top concentration
Description: U.S. Tox21 Program National Center for Advancing Translational Sciences [NCATS] NIH Chemical Genomics Center [NCGC] U.S. Environmental Protection Agency [EPA] National Institutes of Environmental Health Sciences [NIEHS] National Toxicology Program [NTP] U.S. Food and Drug Administration [FDA] Tox21 Assay Overview: Histone deacetylases (HDACs) are a group of epigenetic enzymes that regulate gene expression by histone deacetylation. HDACs are capable of introducing epigenetic modifications and such aberrations contribute to the onset and progression of several human diseases, thus making HDACs a popular therapeutic target. For identifying endogenous class I/II HDAC inhibitors a homogenous, luminogenic HDAC I/II cell based assay was used to measure the relative activity of class I and II HDACs from cells. Wild type HCT-116 cells were used to screen Tox21 libraries for identifying class I/II HDAC inhibitors.
Tox21 Assay Protocol Summary: HCT-116 cells were dispensed at 1,500 per well in 5uL of culture medium into white solid bottom 1536-well plates (Greiner Bio-One, Monroe, NC) using a Multidrop Combi (Thermo Scientific, Waltham, MA) dispenser. The assay plates were incubated at 37 C and 5% CO2 for an overnight, and then 23nL of compounds dissolved in DMSO and positive control were transferred using a Pintool station (Wako, San Diego, CA). The assay plates were incubated at 37C and 5% CO2 for 2hr. After compound treatment, 4uL of HDAC-Glo reagent (Promega Corporation, Madison, WI) was added to each well of the assay plates using Flying Reagent Dispenser (FRD, Aurora Discovery, San Diego, CA) and incubated the assay plates at room temperature for 30min. The luminescence signal was quantified using a ViewLux plate reader (Perkin Elmer, Shelton, CT).
On the % scale 0 is the no-effect control and ±100 the full control effect; potency means the concentration at half of the fitted maximal effect.

Row | Structure (SMILES) | activity change, negative = inhibition | Potency
1 | CC(=O)c1cc(C)oc1C | 1.44% (inactive) | –
2 | CC(C)=CCC[C@@](C)(O)[C@H]1CC=C(C)CC1 | 0.612% [at 42.5 µM] (inactive) | –
3 | C=CC/C=C/C | 0.492% (inactive) | –
4 | CCO | 7.19% (inactive) | –
5 | C=C(C)C1CC=C(C)C(=O)C1 (stereo not given) | -0.378% (inactive) | –
6 | O=[N+]([O-])c1c(Cl)cc(Cl)cc1Cl | 7.62% (inactive) | –
7 | N[C@@H](Cc1ccc(O)cc1)C(=O)O | 6.85% [at 8.39 µM] (inactive) | –
8 | CC(=O)C(C)O (stereo not given) | -1.31% (inactive) | –
9 | C[C@@H](O)C(=O)O | 9.41% (inactive) | –
10 | CCOCCOCC | -0.174% (inactive) | –
11 | CC(O)COC(C)(C)C (stereo not given) | 0.701% (inactive) | –
12 | ONc1ccccc1 | – | 27 µM (active)
13 | OCC(O)CN1CCN(c2ccccc2)CC1 (stereo not given) | 14.7% [at 42.5 µM] (inactive) | –
14 | CN(C)CC/C=C1/c2ccccc2COc2ccc(CC(=O)O)cc21 | -15.8% [at 42.5 µM] (inactive) | –
15 | NCC1(Cc2noc(=O)[nH]2)CCCCC1 | -1.39% (inactive) | –
16 | COC(=O)c1cccc(Cl)c1 | 0.193% (inactive) | –
17 | CCC[C@@H]1C[C@@H](C(=O)N[C@@H]([C@H]2O[C@H](SC)[C@H](O)[C@@H](O)[C@H]2O)[C@@H](C)O)N(C)C1 | -0.0162% [at 42.5 µM] (inactive) | –
18 | CC1OCCC1=O (stereo not given) | -0.132% (inactive) | –
19 | O=C(O)CNC(=O)CNC(=O)CNC(=O)CSC(=O)c1ccccc1 | 1.73% [at 42.5 µM] (inactive) | –
20 | C[C@]12CCC(=O)C=C1CC[C@H]1[C@@H]3CC[C@](O)(C(=O)CO)[C@@]3(C)C[C@H](O)[C@@]12F | 13.3% [at 42.5 µM] (inactive) | –

Row | Structure (SMILES) | activity change, negative = inhibition | Potency
21 | CC(C)=CCC/C(C)=C/COC=O | -1.28% (inactive) | –
22 | CC/C=C\CCOC(=O)c1ccccc1O | – | 15.4 µM (active)
23 | Cc1ncc([N+](=O)[O-])n1CC(C)O (stereo not given) | 4.93% [at 42.5 µM] (inactive) | –
24 | CCCCSCCCC | 12.5% (inactive) | –
25 | CCC(C)C(C)=O (stereo not given) | -3.41% (inactive) | –
26 | CC(=O)CCc1ccc(OC(C)=O)cc1 | -4.76% (inactive) | –
27 | O=C1NC(c2ccccc2)(c2ccccc2)C(=O)N1COP(=O)(O)O | -0.598% [at 42.5 µM] (inactive) | –
28 | O=C(O)[C@H](O)c1ccccc1 | -3.07% [at 42.5 µM] (inactive) | –
29 | CCC/C=C(\C=O)CC | 2.01% (inactive) | –
30 | CC(=O)Nc1ccc(OC(=O)c2ccccc2OC(C)=O)cc1 | – | 23.7 µM (active)
31 | NC(=O)[C@@H]1CSSCCC(=O)N[C@@H](CCCCN=C(N)N)C(=O)NCC(=O)N[C@@H](CC(=O)O)C(=O)N[C@@H](Cc2c[nH]c3ccccc23)C(=O)N2CCC[C@H]2C(=O)N1 ([Mpa][hArg]GDWPC-NH2; disulfide 1-7) | 5.99% [at 42.5 µM] (inactive) | –
32 | CCCCCCCCCCOC(C)=O | -0.365% (inactive) | –
33 | OC[C@H]1O[C@@H](O[C@@H]2[C@@H](CO)O[C@](O)(CO)[C@H]2O)[C@H](O)[C@@H](O)[C@H]1O | 5.24% [at 42.5 µM] (inactive) | –
34 | O=Cc1cc2ccccc2o1 | 4.12% (inactive) | –
35 | COC(=O)c1cc(Cl)cc(Cl)c1 | 5.78% (inactive) | –
36 | CCCc1ccc(O)cc1 | 0.936% (inactive) | –
37 | Cn1c(=O)c2c(ncn2CCO)n(C)c1=O | -2.15% [at 42.5 µM] (inactive) | –
38 | c1ccc2c(CC3=NCCN3)cccc2c1 | -9.78% [at 42.5 µM] (inactive) | –
39 | O=C1CCC(=O)N1Cl | -5.73% (inactive) | –
40 | C#CCN[C@@H]1CCc2ccccc21 | -0.745% [at 42.5 µM] (inactive) | –
